Source: PubChem BioAssay AID431 (Sanford-Burnham Center for Chemical Genomics, 2006)
The whole screen tested about 63,000 compounds, of which about 1,100 (1.7%) were called active. This is one part of a sample in which actives are shown more often than they occur.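 How the source made its calls: active means compounds whose percent cytotoxicity in the single-dose primary screen, scaled between solvent and toxic-drug controls, exceeds 50; inactive means the rest.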 Measured potencies and affinities stand elsewhere.

Assay: cytotoxicity in KRAS-transformed pancreatic duct cells, primary screen, cell-based, fluorescence, HTS (AID 431);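 further: 0% = DMSO solvent wells and 100% = doxorubicin-treated wells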
Settings: HPDE-C7K KRASV12 cells, Alamar Blue viability, 48 h; at 10 µM; stronger effect = higher value

| Compound | cytotoxicity |
| --- | --- |
| CCN(CC)CCNC(=O)C1CCC(=O)N(c2ccc(OC)cc2)C1c1ccc(F)cc1 (centres undefined) | 5.4% (inactive) |
| COc1ccc(Nc2nc3ccccc3nc2C)cc1 | 20% (inactive) |
| COc1ccc(OC)c(C2C(C(C)=O)=C(O)C(=O)N2CCN2CCOCC2)c1 (centres undefined) | 3.1% (inactive) |
| Cc1nc(NC(=O)c2ccccc2)sc1-c1csc(NCc2ccco2)n1 | 73.6% (active) |
| O=C(c1cnccn1)N1CCc2ccccc21 | -21% (inactive) |
| O=C1CC(N2CCN(c3ccc(S(=O)(=O)N4CCCC4)cc3)CC2)C(=O)N1c1ccc(F)cc1 (centres undefined) | -0.7% (inactive) |
| CC(Oc1ccc(Cl)cc1Cl)C(=O)NCCCn1ccnc1 (centres undefined) | 2.8% (inactive) |
| Cc1ccc(Cn2c(-n3nc(C)cc3C)nc3c2c(=O)[nH]c(=O)n3C)cc1 | 5% (inactive) |
| Cc1cc(C)c(C)c(S(=O)(=O)NCc2cccnc2)c1C | -6.4% (inactive) |
| COc1ccc(-c2[nH]ncc2-c2cnn(-c3ccccc3)c2)c(O)c1 | 2.7% (inactive) |
| COc1ccccc1C1C=C(c2ccccc2)Nc2nnnn21 (centres undefined) | 25.4% (inactive) |
| CN1C(=O)CC(N2CCN(C(c3ccccc3)c3ccccc3)CC2)C1=O (centres undefined) | -16.6% (inactive) |
| COCCn1c(-c2ccc(Cl)cc2)cnc1SCC(=O)NCc1cccs1 | -6.5% (inactive) |
| CC(C)COc1ccc(C2NC(=O)NC2=O)cc1 (centres undefined) | 3.8% (inactive) |
| Cn1nc(-c2ccc(Cl)cc2)c2cc(C(=O)NCCCN3CCOCC3)sc21 | 9.2% (inactive) |
| COc1cc(C2C(C#N)=C(C)NC3=C2C(=O)c2ccccc23)cc(OC)c1OC (centres undefined) | 80.3% (active) |
| COc1cccc(C2=CC(c3cc(OC)ccc3OC)n3nnnc3N2)c1 (centres undefined) | 65.1% (active) |
| Cc1cccn2c(=O)c3cc(C(=O)N4CCN(c5ccccc5)CC4)n(C)c3nc12 | -5.9% (inactive) |
| O=C(CSCc1ccccc1)NC1CCSC1=O (centres undefined) | 11.9% (inactive) |
| O=C(Cc1ccccc1)N(c1ccc(F)cc1)C1C=CS(=O)(=O)C1 (centres undefined) | 3.4% (inactive) |
| Cc1nn(C)c(C)c1S(=O)(=O)N1CCCC(C(=O)NC2CCCCC2)C1 (centres undefined) | -4.9% (inactive) |
| CC(=Nc1ccccc1)Nc1ccccc1 | -3.8% (inactive) |
| O=C(COc1cccc2cccnc12)Nc1nccs1 | 8.2% (inactive) |
| COc1ccc(CN2CCN(S(=O)(=O)c3ccc(NC(C)=O)cc3)CC2)cc1OC | -2.4% (inactive) |
| O=C(Oc1ccc2ccccc2c1)c1ccco1 | 2.3% (inactive) |
| CCN1CCN(c2ncc(C(=O)Nc3cc(Cl)ccc3OC)c3ccccc23)CC1 | 75.3% (active) |
| CCc1ncc(C(O)c2cccc(OC)c2OC)n1C (centres undefined) | 6.9% (inactive) |
| CC(C)(C)c1ccc(C(=O)CCCSC2=C(C#N)C(c3ccco3)C3=C(CCCC3=O)N2)cc1 (centres undefined) | 18.5% (inactive) |
| CCOC(=O)NC1(C(F)(F)F)C(=O)NC(C)=C1C#N (centres undefined) | 2.9% (inactive) |
